Compound activity from PubChem.
Compounds with a hit are over-represented: about 1.2% of the library has one in this group of screens.
TRPV1 potentiator – enhances activation of the human vanilloid receptor TRPV1; TRPV1-expressing cells, Fluo-8 calcium influx, capsaicin EC20 potentiation; AID 540277; potentiation, % at 8.33 µM; Q8NER1; 0.02% of 320,000 active; in the data active means potentiation above about 80%; inconclusive means between about 30% and that limit
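Fluo-8 calcium influx in TRPV1-expressing cells, kinetic read (ex 480/em 520 nm). Compound added and read 3 min for agonist activity, followed by capsaicin at EC20 final and 2 min further read for enhancement.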
KCNH2 3.1 block – inhibitors of human KCNH2 3.1 potassium channel isoform. activity change, % (tested at about 1.8 µM). 0.95% of 340,000 active. AID 720553. U2OS KCNH2 3.1, thallium flux FluxOr; active compounds read low;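 active means maximum activity change below -70%; inconclusive means maximum activity change from -70% to -50%; inactive means maximum activity change above -50%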;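 further: thallium influx rate constant from kinetic fluorescence after stimulation buffer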
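Steps: virus added to U2OS suspension (4 h, RT, dark); medium with 10% FBS added, cells plated, 37 C overnight; FluxOr/Red40 loading buffer 45 min RT; stimulation buffer, 2 min kinetic read; rate constant normalized.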
TRPV1 ag – human TRPV1 agonism | TRPV1-expressing cells, Fluo-8 calcium influx, agonist mode | activation, % at 8.33 µM | 0.19% of 320,000 active; in the data active means activation above about 80%; inconclusive means between about 30% and that limit
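TRPV1-expressing cells were cultured overnight at 35.5C and loaded with Fluo-8 calcium dye for 40 to 90 min at room temperature. After a 10 s baseline, compound was added and calcium influx was read kinetically for 3 min (ex 480/em 520 nm).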
hERG WT inh – blocks the wildtype human KCNH2 potassium channel | 0.37% of 340,000 active | activity change, % at 1.84 µM | U2OS, BacMam KCNH2, thallium flux FluxOr; active compounds read low;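 active means maximum activity change below -70%; inconclusive means maximum activity change between -70% and -50%; inactive means maximum activity change above -50%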
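U2OS cells transduced with wild-type KCNH2 virus are loaded with FluxOr dye for 45 min, and thallium flux is measured in kinetic reads before and after stimulation buffer. Rate constants are normalized to DMSO controls.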
Large screens that a line does not name were inactive.

CN(C1CCCCC1)S(=O)(=O)c1ccc2c(c1)c(=O)c(C(=O)O)cn2C	none (no result: TRPV1 potentiator, TRPV1 ag)
Cc1cc(C)c2c(n1)sc1c(-c3ccccc3)c(C#N)c(N)nc12	KCNH2 3.1 block -183.8, hERG WT inh -243.6
Cc1nc(C(F)(F)F)ccc1C(=O)Nc1ccc(C(F)(F)F)cn1	TRPV1 ag 82
Fc1cccc(Cl)c1Cn1nnc(-c2ccc(N3CCOCC3)cc2)n1	none
O=C(CSc1ccc(Cl)cc1)Nc1ccc(N2CCN(C(=O)c3ccc(Cl)cc3)CC2)cc1	KCNH2 3.1 block -89, hERG WT inh -133
O=C(/C=C/c1ccc(F)cc1)NCCCN1CCN(CCCNC(=O)/C=C/c2ccc(F)cc2)CC1	KCNH2 3.1 block -92
O=C1CC(c2ccco2)CC2=C1C(c1ccncc1)n1nc(C(F)(F)F)nc1N2 (stereo not drawn)	none (no result: KCNH2 3.1 block, hERG WT inh)
Clc1cccc(Cl)c1Cn1nnc(N2CCCC2)n1	TRPV1 potentiator inconclusive, hERG WT inh -138.1
O=C(O)CCCC(=O)NNC(=O)c1cccc(Br)c1	KCNH2 3.1 block -97.5
COc1ccccc1NCCC(=O)OCC(=O)Nc1ccccc1F	none (no result: TRPV1 potentiator, TRPV1 ag)
Cc1ccc(NC(=O)CCNC(=O)N2CC(=O)Nc3ccccc32)cc1Cl	KCNH2 3.1 block inconclusive (no result: TRPV1 potentiator, TRPV1 ag)
COc1cc(C(=O)NCC(c2ccco2)N2CCCC2)ccc1OCc1ccc(Cl)cc1Cl (stereo not drawn)	none (no result: TRPV1 potentiator, TRPV1 ag)
COC(=O)c1ccc(OCC(O)CNC2CCCC2)cc1 (stereo not drawn)	none
O=C(COC(=O)c1cnc(Cl)c(Cl)c1)Nc1ccc(S(=O)(=O)N2CCCC2)cc1	KCNH2 3.1 block -96.8
CC(=NNc1ccccc1)C(C)=NNc1ccccc1	KCNH2 3.1 block -71 (no result: TRPV1 potentiator, TRPV1 ag)
COc1ccc(OC)c(NC(=O)CN2CCC(NC(=O)c3ccccc3C)CC2)c1	none
CCCCN(C)C(=O)c1nc2ccccn2c1CN1CCN(c2ncccn2)CC1	none
O=S(=O)(c1ccc(Br)cc1)N1CCN(c2ccc3nnc(-c4ccccc4)n3n2)CC1	KCNH2 3.1 block -91
CCOc1cc(/C=C(\CC(=O)O)c2nc3ccccc3s2)ccc1OCC(=O)Nc1cccc(C(F)(F)F)c1	hERG WT inh -258 (no result: TRPV1 potentiator, TRPV1 ag)
CN1c2ccccc2C(O)=C(C(=S)Nc2ccc(F)c(Cl)c2)S1(=O)=O	hERG WT inh -255
Cc1cc(C)c(-c2csc(NC(=O)/C=C/c3cccs3)n2)c(C)c1	KCNH2 3.1 block -78
CC(C)CC(=O)NNC(=O)c1ccc(Cl)cc1	hERG WT inh -74
CC(=O)OC1C(N2CCCCC2)c2c(ccc(/C=C/C(=O)N3CCCCC3)c2O)OC1(C)C (stereo not drawn)	TRPV1 ag 81
COc1c2c(c(CCC(=O)O)c3c1C=CC(C)(C)O3)OC(C)(C)C=C2	none (no result: TRPV1 potentiator, TRPV1 ag)
Cc1ccccc1C(=O)NC(CC(C)C)C(=O)NN1C(=O)c2ccccc2C1=O (stereo not drawn)	none
O=C(N/N=C/c1cc([N+](=O)[O-])ccc1Cl)c1cnccn1	KCNH2 3.1 block -188, hERG WT inh -144
COc1ccc(C(=O)Nc2ccc(N3CCCC3)cc2)cc1	TRPV1 ag inconclusive
O=C(COC(=O)c1ccc(S(=O)(=O)N2CCOCC2)cc1)Nc1ccccc1OC(F)F	none (no result: TRPV1 potentiator, TRPV1 ag)
CC[C@@H]1CC=C[C@H]2[C@H]1C(=O)N(Cc1ccccc1)[C@H]2c1ccc(C(F)(F)F)cc1	KCNH2 3.1 block -77, TRPV1 ag inconclusive
CC1(C)CC(=O)C=C(c2ccc(COC(=O)C3CC3)cc2)C1=O	none (no result: TRPV1 potentiator, TRPV1 ag)
OC(COc1ccc(-c2ccccc2)cc1)CN1CCCCC1 (stereo not drawn)	KCNH2 3.1 block -73 (no result: TRPV1 potentiator, TRPV1 ag)
O=C(Nc1ccnn1C1CCN(CCCC2CCCC2)CC1)c1ccccc1Cl	KCNH2 3.1 block -105.5, hERG WT inh -93.3
CC(=O)c1ccc(NC(=O)N2CCN(c3cccc(Cl)c3)CC2)cc1	none
CCOC(=O)C1CCCN(C(=O)Nc2ccccc2)C1 (stereo not drawn)	KCNH2 3.1 block -73
Cc1ccccc1OCC(O)CN1CCN(C)CC1 (stereo not drawn)	none
Cc1ccc(NC(=O)CN2CCN(Cc3ccccc3)CC2)c(Br)c1	KCNH2 3.1 block -87.3
CCOC(=O)c1c(NC(=O)Cn2nc(C(F)F)cc2C(F)F)sc(C)c1C	none
COc1cccc(CC2(CO)CCCN(Cc3cc(F)ccc3-n3cccn3)C2)c1 (stereo not drawn)	KCNH2 3.1 block -104.6, hERG WT inh inconclusive
Fc1ccc(-c2[nH]ncc2CN2CCN(c3ccc(F)cc3)CC2)cc1	none (no result: TRPV1 potentiator, TRPV1 ag)
Cc1ccc(N2C(=O)c3ccc(C(=O)N4CCN(Cc5ccccc5)CC4)cc3C2=O)cc1	KCNH2 3.1 block -201.9, hERG WT inh -145.3
CCN(C(=O)COC(=O)c1cncc(Br)c1)C1CCS(=O)(=O)C1 (stereo not drawn)	TRPV1 potentiator 80.3
CC(=O)Nc1ccc(S(=O)(=O)NCC(=O)OCC(=O)NCCc2ccccc2)cc1	none (no result: TRPV1 potentiator, TRPV1 ag)
COCCN(C(=O)c1cc(CN2C(=O)c3ccccc3C2=O)ccc1OC)c1c(N)n(CC(C)C)c(=O)[nH]c1=O	none (no result: TRPV1 potentiator, TRPV1 ag)
CC(=O)c1ccc(N2CCN(C(=O)Nc3ccc(Cl)cc3)CC2)cc1	TRPV1 ag 84
COc1ccccc1CNC(=O)Cn1nnnc1CN(C)C(C)C	none
O=C(Cn1sc2ccccc2c1=O)NC12CC3CC(CC(C3)C1)C2	none
COc1cc(C(C)=O)ccc1OC(=O)N1CCOCC1	none (no result: TRPV1 potentiator, TRPV1 ag)
CCn1cc(S(=O)(=O)CC(=O)Nc2cc(C)ccc2C)c2ccccc21	KCNH2 3.1 block -118 (no result: TRPV1 potentiator, TRPV1 ag)
CCC(Oc1ccccc1)C(=O)N1CCC(C(N)=O)CC1 (stereo not drawn)	hERG WT inh -109 (no result: TRPV1 potentiator, TRPV1 ag)
CC(=O)N(C)/C=C1\Sc2ccccc2C1=O	none
CCN(CCCNC(=O)c1cn(CC)c2ccc(S(=O)(=O)N(C)C)cc2c1=O)c1cccc(C)c1	TRPV1 ag 109.5
CN1CCN(c2ccc(NC(=S)NC(=O)c3cccc4c(Cl)cccc34)cc2)CC1	KCNH2 3.1 block -90.6
COc1ccc2c(c1)CSC(c1ccccc1)C2=O (stereo not drawn)	none (no result: TRPV1 potentiator, TRPV1 ag)
Cn1cc(C=CC(=O)O)c2nccnc21	none (no result: TRPV1 potentiator, TRPV1 ag)
O=C(CSc1ccc(Cl)cc1)Nc1ccccc1N1CCN(C(=O)c2ccc(Cl)cc2)CC1	none
CCc1cccc(CC)c1NC(=O)C(NS(=O)(=O)c1cccs1)c1ccccc1 (stereo not drawn)	none
CC(/C=N\NC(=O)CN1CCN(S(=O)(=O)c2ccc(C)cc2)CC1)=C\c1ccccc1	KCNH2 3.1 block -84
C=CCn1c(SCc2c(C)noc2C)nc2sc3c(c2c1=O)CCCC3	TRPV1 ag inconclusive
COc1ccc(-c2[nH]ncc2CNCc2cc(C)n(C)n2)c(F)c1	TRPV1 potentiator inconclusive
COc1ccc(C2NC(=S)NC(C)=C2C(=O)N2CCOCC2)cc1 (stereo not drawn)	hERG WT inh -278.1
Cc1ccc(S(=O)(=O)N2CCN(C(=O)C3CC(=O)N(c4ccc5c(c4)OCCO5)C3)CC2)cc1 (stereo not drawn)	none
O=S(=O)(Nc1cccc2ccccc12)c1ccc2ccccc2c1	none (no result: KCNH2 3.1 block, hERG WT inh)
O=C(CCCCn1c(=S)[nH]c2ccsc2c1=O)NCc1ccco1	KCNH2 3.1 block -71.5
COc1ccc(C(=O)C(C)[n+]2ccc(C)c3ccccc32)cc1[N+](=O)[O-] (stereo not drawn)	hERG WT inh -140
N/C(=N\c1nc2c(c(=O)[nH]1)CCC2)Nc1cccc2ccccc12	KCNH2 3.1 block -78
CCN(CC)c1ccc(S(=O)(=O)N2CCOCC2)cc1NC(=O)c1cc(=O)c2ccccc2o1	KCNH2 3.1 block -74
